Source: PubChem BioAssay (NCATS)
Records with an inconclusive call do not appear. Active and inactive are the calls of the source. Unless noted, the call rests on the fitted dose curve; in most records, active means well fitted curve in the direction sought with a large enough effect; inconclusive means small, poorly fitted or top-dose-only effect, or another doubt; inactive means no such curve, though single readings can be large; an effect the other way counts as inactive or inconclusive.

Tests used:
[1] = qHTS for Inhibitors of Plasmodium falciparum (DD2) proliferation (AID 504314);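 further: parasite DNA measured by SYBR Green fluorescence after red cell lysis; plate controls were DMSO vehicle for no effect and artemisinin wells for full effect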
How it was run: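 Normalization used 0.29 uM artemisinin as full inhibition and DMSO as baseline. Parasitized erythrocytes were exposed to compounds for 72 h (37C, 5% CO2), then lysed with saponin/Triton buffer containing SYBR Green I.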

[2] = qHTS for Inhibitors of Plasmodium falciparum (GB4) proliferation (AID 504315);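 further: 0% = DMSO vehicle and -100% = 0.29 µM artemisinin control; nearly all actives have a fitted effect of over 50% in size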
How it was run: (§1)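 Parasite growth measured as SYBR Green DNA fluorescence (ex 485, em 535 nm) after overnight lysis following 72 h culture at 37 °C, 0.3% parasitemia, 2.5% hematocrit. Values normalized against DMSO and 0.29 uM artemisinin controls, with plate-stack correction.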

[3] = qHTS for Inhibitors of Plasmodium falciparum (7G8) proliferation (AID 504316);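 further: series mostly up to about 6.7 µM; 0% = DMSO vehicle and -100% = 0.29 µM artemisinin full kill; nearly all actives have a fitted effect of over 65% in size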
How it was run: as §1

[4] = qHTS for Inhibitors of Plasmodium falciparum (HB3) proliferation (AID 504318);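 further: 0% = DMSO vehicle and -100% = artemisinin control; nearly all actives have a fitted effect of over 60% in size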
How it was run: as §1

[5] = qHTS for Inhibitors of Plasmodium falciparum (CP250) proliferation (AID 504320);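 further: plate controls were DMSO vehicle for no effect and 0.29 µM artemisinin control for full effect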
How it was run: as §1

[6] = molecular target: Atrial natriuretic peptide receptor 1 (Homo sapiens) (UniProt P16066); assay: Natriuretic polypeptide receptor (hNpr1) antagonism - Pilot CMLD screen (AID 1347052; calls by dose curve;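 further: HEK293 cells with hNpr1 stimulated by hNppA peptide at 0.1 nM; cGMP level read as GloSensor luciferase luminescence after agonist stimulation; series mostly up to about 9.2 µM; on the % scale 0 is the no-effect control and ±100 the full control effect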)
Chain of Atrial natriuretic peptide receptor 1 (Homo sapiens) (P16066 whole entry, looked up): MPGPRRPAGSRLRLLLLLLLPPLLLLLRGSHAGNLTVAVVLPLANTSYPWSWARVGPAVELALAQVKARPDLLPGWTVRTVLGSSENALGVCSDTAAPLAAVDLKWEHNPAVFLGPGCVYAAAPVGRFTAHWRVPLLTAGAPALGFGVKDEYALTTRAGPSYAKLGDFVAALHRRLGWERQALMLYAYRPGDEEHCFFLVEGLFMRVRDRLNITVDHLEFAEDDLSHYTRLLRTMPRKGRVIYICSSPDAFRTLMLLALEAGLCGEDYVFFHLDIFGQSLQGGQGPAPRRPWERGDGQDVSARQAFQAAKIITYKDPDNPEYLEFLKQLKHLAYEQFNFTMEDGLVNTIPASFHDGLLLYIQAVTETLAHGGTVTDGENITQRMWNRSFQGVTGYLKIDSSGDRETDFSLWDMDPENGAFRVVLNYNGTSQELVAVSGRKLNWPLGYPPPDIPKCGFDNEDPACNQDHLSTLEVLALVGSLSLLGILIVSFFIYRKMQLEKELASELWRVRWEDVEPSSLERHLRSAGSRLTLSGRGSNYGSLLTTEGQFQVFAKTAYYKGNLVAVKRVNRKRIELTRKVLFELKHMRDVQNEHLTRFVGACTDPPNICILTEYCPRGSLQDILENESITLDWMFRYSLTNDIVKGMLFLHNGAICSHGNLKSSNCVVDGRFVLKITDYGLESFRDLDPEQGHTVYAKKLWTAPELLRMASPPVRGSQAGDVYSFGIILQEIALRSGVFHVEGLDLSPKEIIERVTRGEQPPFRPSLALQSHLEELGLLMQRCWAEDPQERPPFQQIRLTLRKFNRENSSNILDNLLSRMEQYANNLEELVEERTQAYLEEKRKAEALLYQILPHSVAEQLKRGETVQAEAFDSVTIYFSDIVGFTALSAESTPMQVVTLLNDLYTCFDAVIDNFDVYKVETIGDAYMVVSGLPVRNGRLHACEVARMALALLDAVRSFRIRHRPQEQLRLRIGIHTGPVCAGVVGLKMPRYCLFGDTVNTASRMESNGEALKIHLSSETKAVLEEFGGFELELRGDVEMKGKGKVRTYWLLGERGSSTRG

C[C@@H]1C[C@H]2CC(=O)N3[C@H](CC(=O)N2[C@H]1c1ccccc1)C[C@@H](C)[C@@H]3c1ccccc1
inactive: Potency [1] | Potency [2] | Potency [3] | Potency [4] | Potency [5] | Potency [6]

COC(=O)c1nnc(SC)nc1C(=O)OC
inactive: Potency [1] | Potency [2] | Potency [3] | Potency [4] | Potency [5] | Potency [6]

C#CC[C@@]1(C(=O)OC)C=C[C@@H](C)[C@H](c2ccccc2Br)N1C(=O)C(F)(F)F
inactive: Potency [1] | Potency [2] | Potency [3] | Potency [4] | Potency [5] | Potency [6]

C=C(CCN1C=C(C(=O)OCC)C(c2ccccc2)NC1=O)OC (stereo not drawn)
inactive: Potency [1] | Potency [2] | Potency [3] | Potency [4] | Potency [5] | Potency [6]

CC(C)Nc1oc(-c2ccccc2)nc1-c1ccc(C(F)(F)F)cc1
inactive: Potency [1] | Potency [2] | Potency [3] | Potency [4] | Potency [5] | Potency [6]

COC(=O)NC(CCc1ccccc1)C(C(=O)OC)C(=O)OC (stereo not drawn)
inactive: Potency [1] | Potency [2] | Potency [3] | Potency [4] | Potency [5] | Potency [6]

CC(C)C(=O)N[C@H]1CCCN1C(=O)C=Cc1ccccc1
inactive: Potency [1] | Potency [2] | Potency [3] | Potency [4] | Potency [5] | Potency [6]

COC(=O)[C@H](Cc1ccccc1)NC(=O)O[C@@H]1C(=O)c2cc(Br)ccc2O[C@H]1c1ccc2c(c1)OCO2
inactive: Potency [1] | Potency [2] | Potency [3] | Potency [4] | Potency [5] | Potency [6]

OC[C@H]1O[C@H](c2ccccc2)C=C[C@H]1OCc1cccc(Br)c1
inactive: Potency [1] | Potency [2] | Potency [3] | Potency [4] | Potency [5] | Potency [6]

C=CCOC(=O)NC(CC(=Nc1ccc(OC)cc1)C(=O)OC)c1ccccc1 (stereo not drawn)
inactive: Potency [1] | Potency [2] | Potency [3] | Potency [4] | Potency [5] | Potency [6]

C=CC[C@@]1(C(=O)OC)C=C[C@@H](C)[C@H](c2ccccc2Br)N1C(=O)C(F)(F)F
inactive: Potency [1] | Potency [2] | Potency [3] | Potency [4] | Potency [5] | Potency [6]

CCOC(=O)NN=C1C[C@@H](O)[C@@H](O)[C@@H]2[C@H]3C(=O)N(Cc4ccccc4)C(=O)[C@@H]3CC[C@@H]12
inactive: Potency [1] | Potency [2] | Potency [3] | Potency [4] | Potency [5] | Potency [6]

COC(=O)[C@H](Cc1ccccc1)NC(=O)O[C@H]1C(=O)c2ccc(OC)cc2O[C@@H]1c1ccc2c(c1)OCO2
inactive: Potency [1] | Potency [2] | Potency [3] | Potency [4] | Potency [5] | Potency [6]

CC1(OC(=O)C2CCCC2)C(=O)C=C2C=C3CCCCN3C=C2C1=O (stereo not drawn)
inactive: activity, negative = inhibition [1] 1.6% [at 1.12 µM] | Potency [2] | Potency [3] | Potency [4] | Potency [5] | Potency [6]

C=CCN1C(=O)[C@@]2(CC(C)=CC[C@@H](C)O2)c2ccccc21
inactive: Potency [1] | Potency [2] | Potency [3] | Potency [4] | Potency [5] | Potency [6]

CC(C)[C@@H](OCc1ccccc1)[C@H](C)C=NOC[C@@H](O)COCc1ccco1
inactive: Potency [1] | Potency [2] | Potency [3] | Potency [4] | Potency [5] | Potency [6]

C[C@H]1Cc2c(-c3ccccc3)nc3c(c2CO1)CN(S(=O)(=O)c1ccc(Cl)c2nonc12)CC3
inactive: Potency [1] | Potency [2] | Potency [3] | Potency [4] | Potency [5] | Potency [6]

N#CCCn1cnc2c1NC=NC2Cl (stereo not drawn)
inactive: Potency [1] | Potency [2] | Potency [3] | Potency [4] | Potency [5] | Potency [6]

COC(=O)[C@@H]1CC[C@H](C)[C@@H](c2ccc(C)cc2)N1C(=O)c1ccc(C=NO[C@H](C)c2cn([C@@H]3COC[C@@H]3O)nn2)cc1
inactive: Potency [1] | Potency [2] | Potency [3] | Potency [4] | Potency [5] | Potency [6]

COCCN1C(=O)NC(c2cccc(C(F)(F)F)c2)C(C(=O)OC)=C1C (stereo not drawn)
inactive: Potency [1] | Potency [2] | Potency [3] | Potency [4] | Potency [5] | Potency [6]

CCCCCCC(=O)Cc1cc(OC)c(OC)cc1C=C(C(C)=O)C(=O)OC
inactive: Potency [1] | Potency [2] | Potency [3] | Potency [4] | Potency [5] | Potency [6]

COC(=O)C1=C(C(=O)OC)[C@@H]2Nc3ccccc3[C@@]23C[C@@H](C(=O)OC)N(C(=O)NC(C)(C)C)C3=N1
inactive: Potency [1] | Potency [2] | Potency [3] | Potency [4] | Potency [5] | Potency [6]

COC(=O)N[C@@H](c1cccc(F)c1)[C@]1(C(=O)OC)CCCC1=O
inactive: Potency [1] | Potency [2] | Potency [3] | Potency [4] | Potency [5] | Potency [6]

CN1c2ccccc2[C@@]2(O)C(=O)[C@@]1(C)[C@@H]1c3ccccc3C[C@H]12
inactive: Potency [1] | Potency [2] | Potency [3] | Potency [4] | Potency [5] | Potency [6]

CC(=O)OC[C@H]1O[C@H](CC=NOC[C@@H](C)[C@H](OCc2ccccc2)C(C)C)C=C[C@@H]1OC(C)=O
inactive: Potency [1] | Potency [2] | Potency [3] | Potency [4] | Potency [5] | Potency [6]

CC#CCN1C(=O)NC(c2ccccc2)C(C(=O)OC)=C1C (stereo not drawn)
inactive: Potency [1] | Potency [2] | Potency [3] | Potency [4] | Potency [5] | Potency [6]

O=C1Nc2cccc(Br)c2[C@@]12O[C@H](COc1ccccc1)CC1=CCCC12 (stereo partly drawn)
inactive: Potency [1] | Potency [2] | Potency [3] | Potency [4] | Potency [5] | Potency [6]

CC(C)CON=C1C[C@@H](O)[C@@H](O)[C@@H]2[C@H]3C(=O)N(Cc4ccccc4)C(=O)[C@@H]3CC[C@@H]12
inactive: Potency [1] | Potency [2] | Potency [3] | Potency [4] | Potency [5] | Potency [6]

O=C1N[C@H](Cc2ccccc2)C(=O)N1Cc1cccc2ccccc12
inactive: Potency [1] | Potency [2] | Potency [3] | Potency [4] | Potency [5] | Potency [6]

CC1(OC(=O)c2ccco2)C(=O)C=C2C=C(c3ccsc3)OC=C2C1=O (stereo not drawn)
inactive: Potency [1] | Potency [2] | Potency [3] | Potency [4] | Potency [5] | Potency [6]

COc1ccc(-c2nc(-c3ccccc3)oc2Nc2ccccc2C)cc1
inactive: Potency [1] | Potency [2] | Potency [3] | Potency [4] | Potency [5] | Potency [6]

C[C@H]1Cc2c(-c3ccccc3)nc3c(c2CO1)CN(C(=O)c1cccnc1)CC3
inactive: Potency [1] | Potency [2] | Potency [3] | Potency [4] | Potency [5] | Potency [6]

COc1ccc(O[C@H]2C=C[C@@H](c3ccccc3)O[C@H]2COC(=O)CCC(C)=NO[C@@H](C)c2cc(-c3c(C)cc(C)cc3C)no2)cc1
inactive: Potency [1] | Potency [2] | Potency [3] | Potency [4] | Potency [5] | Potency [6]

C=C[C@@]1(C)CCC=C2C(=O)CCC[C@H]21
inactive: Potency [1] | Potency [2] | Potency [3] | Potency [4] | Potency [5] | Potency [6]

COCC=CC1=CC2=CC(=O)C(C)(OC(=O)c3cnc4ccccc4n3)C(=O)C2=CN1CCCCO (stereo not drawn)
inactive: Potency [1] | Potency [2] | Potency [3] | Potency [4] | Potency [5] | Potency [6]

CCOC(=O)C1=CN(CCNC(=O)OC(C)(C)C)C(=O)NC1c1ccccc1 (stereo not drawn)
inactive: Potency [1] | Potency [2] | Potency [3] | Potency [4] | Potency [5] | Potency [6]

COC(=O)C1=C(C(=O)OC)[C@@H]2N(C)c3ccccc3[C@@]23C[C@@H](C(=O)OC)N(C(=O)Nc2cccc(C#N)c2)C3=N1
inactive: Potency [1] | Potency [2] | Potency [3] | Potency [4] | Potency [5] | Potency [6]

C[C@@H](ON=C1[C@H]2CCn3c(=O)n(-c4ccccc4)c(=O)n3[C@@H]2[C@H](O)[C@@H]2O[C@H]12)c1cn([C@H](CO)Cc2ccccc2)nn1
inactive: Potency [1] | Potency [2] | Potency [3] | Potency [4] | Potency [5] | Potency [6]

CCCCC1=CC2=C(c3ccco3)C(=O)C(C)(OC(=O)c3ccc(OC)cc3)C(=O)C2=CN1Cc1ccc(OC)cc1 (stereo not drawn)
inactive: activity, negative = inhibition [1] 1.26% [at 1.12 µM] | Potency [2] | Potency [3] | Potency [4] | Potency [5] | Potency [6]

COC(=O)NC(C=Cc1ccccc1)C(C(C)=O)C(=O)OC (stereo not drawn)
inactive: Potency [1] | Potency [2] | Potency [3] | Potency [4] | Potency [5] | Potency [6]

CC(=O)C1=C(C)N(Cc2ccccc2)C(=O)NC1c1cccc(C(F)(F)F)c1 (stereo not drawn)
inactive: Potency [1] | Potency [2] | Potency [3] | Potency [4] | Potency [5] | Potency [6]

C#CCN1C(=O)CC[C@@]23C1=NC(C(=O)OC)=C(C(=O)OC)[C@@H]2N(C)c1ccccc13
inactive: Potency [1] | Potency [2] | Potency [3] | Potency [4] | Potency [5] | Potency [6]

COC(=O)CCCC1=CC2=CC(=O)C(C)(OC(=O)c3cccs3)C(=O)C2=CN1C1CCCC1 (stereo not drawn)
inactive: activity, negative = inhibition [1] -0.45% [at 1.12 µM] | Potency [2] | Potency [3] | Potency [4] | Potency [5] | Potency [6]

CCOC(=O)[C@@]1([C@@H](NC(=O)OC)c2ccccc2)CCCC1=O
inactive: Potency [1] | Potency [2] | Potency [3] | Potency [4] | Potency [5] | Potency [6]

C=CCOC(=O)C(C(=O)CC)[C@@H](NC(=O)OC)c1ccc(F)cc1 (stereo partly drawn)
inactive: Potency [1] | Potency [2] | Potency [3] | Potency [4] | Potency [5] | Potency [6]

COC[C@@H](O)[C@H]1OCc2ccccc2[C@H]1C=Cc1ccccc1
inactive: Potency [1] | Potency [2] | Potency [3] | Potency [4] | Potency [5] | Potency [6]

C#CCCCON=C1C[C@@H](O)[C@H](O)[C@H]2[C@@H]3C(=O)N(c4cccc(Oc5ccccc5)c4)C(=O)[C@@H]3CC[C@@H]12
inactive: Potency [1] | Potency [2] | Potency [3] | Potency [4] | Potency [5] | Potency [6]

CCOC(=O)CN1C(=O)N[C@@H](CCc2ccccc2)[C@H](C(=O)OC)[C@H]1C
inactive: Potency [1] | Potency [2] | Potency [3] | Potency [4] | Potency [5] | Potency [6]

C[C@@H]1NC(=O)[C@@H](C)COC(=O)[C@H](C)NC(=O)[C@@H](C)COC1=O
inactive: Potency [1] | Potency [2] | Potency [3] | Potency [4] | Potency [5] | Potency [6]

OC[C@@H](O)[C@@H](O)CCc1ccccc1
inactive: Potency [1] | Potency [2] | Potency [3] | Potency [4] | Potency [5] | Potency [6]

COc1cccc2c1[C@H](C=Cc1ccccc1)[C@@H]([C@H](O)COC(C)=O)OC2
inactive: Potency [1] | Potency [2] | Potency [3] | Potency [4] | Potency [5] | Potency [6]

C[C@@H]1C=CCCO[C@]12C(=O)N(Cc1ccc(F)cc1)c1cccc(Br)c12
inactive: Potency [1] | Potency [2] | Potency [3] | Potency [4] | Potency [5] | Potency [6]

C=CCCN1C(=O)NC(c2ccccc2)C(C(C)=O)=C1C (stereo not drawn)
inactive: Potency [1] | Potency [2] | Potency [3] | Potency [4] | Potency [5] | Potency [6]
